# Laboratory results taken from article PMC11006913.
# Columns and labels:
# Test in all cases: PBM; 200 nM protein, PBS
# Details in all cases: dsDNA, one strand shown
# ALX3 [1] = target: ALX3 (Homo sapiens, UniProt O95076 139-225, N203Q)
# HOXD13 [2] = target: HOXD13 (Homo sapiens, UniProt P35453 263-343, T313R)
# HOXD13 [3] = target: HOXD13 (Homo sapiens, UniProt P35453 263-343)
# HOXD13 [4] = target: HOXD13 (Homo sapiens, UniProt P35453 263-343, T313A)
# HOXC9 = HOXC9 (Homo sapiens, UniProt P31274 178-260, R222W)
# ALX3 [5] = target: ALX3 (Homo sapiens, UniProt O95076 139-225)
# ALX3 [6] = target: ALX3 (Homo sapiens, UniProt O95076 139-225, L168Q)
# ALX3 [7] = target: ALX3 (Homo sapiens, UniProt O95076 139-225, L168V)
# ALX3 [8] = target: ALX3 (Homo sapiens, UniProt O95076 139-225, N203S)
# VAX1 [9] = target: VAX1 (Homo sapiens, UniProt Q5SQQ9 86-172)
# VAX1 [10] = target: VAX1 (Homo sapiens, UniProt Q5SQQ9 86-172, T142I)
# VAX1 [11] = target: VAX1 (Homo sapiens, UniProt Q5SQQ9 86-172, K157R)
# PAX4 = target: T1, PAX4 (Homo sapiens, UniProt O43316 9-242, F177V)
# T1 sequence: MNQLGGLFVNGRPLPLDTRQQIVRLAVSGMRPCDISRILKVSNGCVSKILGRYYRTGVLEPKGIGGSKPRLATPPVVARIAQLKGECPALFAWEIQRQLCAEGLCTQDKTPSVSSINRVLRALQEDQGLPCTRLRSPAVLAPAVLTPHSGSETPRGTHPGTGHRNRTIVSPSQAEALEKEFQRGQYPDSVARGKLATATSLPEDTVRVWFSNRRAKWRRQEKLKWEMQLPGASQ
# ALX3 (Homo sapiens, UniProt O95076 139-225, L168Q), sequence (O95076 139-225 L168Q): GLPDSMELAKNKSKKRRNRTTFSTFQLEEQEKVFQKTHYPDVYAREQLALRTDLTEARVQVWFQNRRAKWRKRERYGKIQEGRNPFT
# ALX3 (Homo sapiens, UniProt O95076 139-225, L168V), sequence (O95076 139-225 L168V): as the sequence (O95076 139-225 L168Q) above, with Q30V counted along it
# ALX3 (Homo sapiens, UniProt O95076 139-225, N203S), sequence (O95076 139-225 N203S): as the sequence (O95076 139-225 L168Q) above, with Q30L, N65S counted along it
# ALX3 (Homo sapiens, UniProt O95076 139-225), sequence (O95076 139-225): as the sequence (O95076 139-225 L168Q) above, with Q30L counted along it
# ALX3 (Homo sapiens, UniProt O95076 139-225, N203Q), sequence (O95076 139-225 N203Q): as the sequence (O95076 139-225 L168Q) above, with Q30L, N65Q counted along it
# VAX1 (Homo sapiens, UniProt Q5SQQ9 86-172), sequence (Q5SQQ9 86-172): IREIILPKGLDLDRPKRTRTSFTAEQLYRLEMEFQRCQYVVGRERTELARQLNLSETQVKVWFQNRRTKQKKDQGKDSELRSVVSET
# VAX1 (Homo sapiens, UniProt Q5SQQ9 86-172, K157R), sequence (Q5SQQ9 86-172 K157R): as the sequence (Q5SQQ9 86-172) above, with K72R counted along it
# VAX1 (Homo sapiens, UniProt Q5SQQ9 86-172, T142I), sequence (Q5SQQ9 86-172 T142I): as the sequence (Q5SQQ9 86-172) above, with T57I counted along it
# HOXD13 (Homo sapiens, UniProt P35453 263-343, T313R), sequence (P35453 263-343 T313R): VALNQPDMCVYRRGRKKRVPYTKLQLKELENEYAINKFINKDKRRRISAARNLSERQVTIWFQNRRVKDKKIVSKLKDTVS
# HOXD13 (Homo sapiens, UniProt P35453 263-343, T313A), sequence (P35453 263-343 T313A): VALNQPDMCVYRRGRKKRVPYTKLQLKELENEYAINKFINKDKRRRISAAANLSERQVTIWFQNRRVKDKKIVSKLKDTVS
# HOXC9, sequence (P31274 178-260 R222W): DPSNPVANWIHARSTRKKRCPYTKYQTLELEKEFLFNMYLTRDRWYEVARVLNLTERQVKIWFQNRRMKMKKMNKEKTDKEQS
# HOXD13 (Homo sapiens, UniProt P35453 263-343), sequence (P35453 263-343): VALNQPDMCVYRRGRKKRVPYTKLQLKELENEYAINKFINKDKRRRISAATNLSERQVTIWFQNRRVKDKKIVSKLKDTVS
sequence,measurement,setting,value
TATTAAAA,binding signal,ALX3 [1],"8.56 upbm affinity estimate (log intensity, higher = more binding, comparable within an allelic series)"
same,binding signal,HOXD13 [2],"10.8 upbm affinity estimate (log intensity, higher = more binding, comparable within an allelic series)"
same,binding signal,HOXD13 [3],"11.8 upbm affinity estimate (log intensity, higher = more binding, comparable within an allelic series)"
same,binding signal,HOXD13 [4],"11.8 upbm affinity estimate (log intensity, higher = more binding, comparable within an allelic series)"
same,binding signal,HOXC9,"11.1 upbm affinity estimate (log intensity, higher = more binding, comparable within an allelic series)"
CCTGGCCC,binding signal,ALX3 [1],"7.75 upbm affinity estimate (log intensity, higher = more binding, comparable within an allelic series)"
same,binding signal,ALX3 [5],"7.59 upbm affinity estimate (log intensity, higher = more binding, comparable within an allelic series)"
same,binding signal,ALX3 [6],"7.65 upbm affinity estimate (log intensity, higher = more binding, comparable within an allelic series)"
same,binding signal,ALX3 [7],"7.67 upbm affinity estimate (log intensity, higher = more binding, comparable within an allelic series)"
same,binding signal,ALX3 [8],"7.74 upbm affinity estimate (log intensity, higher = more binding, comparable within an allelic series)"
ATAAATGG,binding signal,ALX3 [1],"8.33 upbm affinity estimate (log intensity, higher = more binding, comparable within an allelic series)"
same,binding signal,ALX3 [5],"9.85 upbm affinity estimate (log intensity, higher = more binding, comparable within an allelic series)"
ACCCGGGT,binding signal,ALX3 [1],"7.83 upbm affinity estimate (log intensity, higher = more binding, comparable within an allelic series)"
same,binding signal,ALX3 [5],"8.06 upbm affinity estimate (log intensity, higher = more binding, comparable within an allelic series)"
same,binding signal,ALX3 [6],"8.02 upbm affinity estimate (log intensity, higher = more binding, comparable within an allelic series)"
same,binding signal,ALX3 [7],"7.92 upbm affinity estimate (log intensity, higher = more binding, comparable within an allelic series)"
same,binding signal,ALX3 [8],"7.9 upbm affinity estimate (log intensity, higher = more binding, comparable within an allelic series)"
GCTCTGCC,binding signal,ALX3 [1],"7.7 upbm affinity estimate (log intensity, higher = more binding, comparable within an allelic series)"
same,binding signal,ALX3 [5],"7.55 upbm affinity estimate (log intensity, higher = more binding, comparable within an allelic series)"
same,binding signal,VAX1 [9],"7.01 upbm affinity estimate (log intensity, higher = more binding, comparable within an allelic series)"
same,binding signal,ALX3 [6],"7.72 upbm affinity estimate (log intensity, higher = more binding, comparable within an allelic series)"
same,binding signal,ALX3 [7],"7.75 upbm affinity estimate (log intensity, higher = more binding, comparable within an allelic series)"
same,binding signal,VAX1 [10],"7.19 upbm affinity estimate (log intensity, higher = more binding, comparable within an allelic series)"
same,binding signal,ALX3 [8],"7.71 upbm affinity estimate (log intensity, higher = more binding, comparable within an allelic series)"
same,binding signal,VAX1 [11],"7.08 upbm affinity estimate (log intensity, higher = more binding, comparable within an allelic series)"
ATAATATA,binding signal,ALX3 [1],"8.66 upbm affinity estimate (log intensity, higher = more binding, comparable within an allelic series)"
same,binding signal,PAX4,"10.7 upbm affinity estimate (log intensity, higher = more binding, comparable within an allelic series)"
same,binding signal,ALX3 [8],"8.76 upbm affinity estimate (log intensity, higher = more binding, comparable within an allelic series)"
AATATTAT,binding signal,ALX3 [1],"8.61 upbm affinity estimate (log intensity, higher = more binding, comparable within an allelic series)"
same,binding signal,PAX4,"10.7 upbm affinity estimate (log intensity, higher = more binding, comparable within an allelic series)"
same,binding signal,ALX3 [8],"8.71 upbm affinity estimate (log intensity, higher = more binding, comparable within an allelic series)"
AGCCGGCG,binding signal,ALX3 [1],"7.78 upbm affinity estimate (log intensity, higher = more binding, comparable within an allelic series)"
same,binding signal,ALX3 [5],"7.6 upbm affinity estimate (log intensity, higher = more binding, comparable within an allelic series)"
same,binding signal,VAX1 [9],"6.78 upbm affinity estimate (log intensity, higher = more binding, comparable within an allelic series)"
same,binding signal,ALX3 [6],"7.66 upbm affinity estimate (log intensity, higher = more binding, comparable within an allelic series)"
same,binding signal,ALX3 [7],"7.63 upbm affinity estimate (log intensity, higher = more binding, comparable within an allelic series)"
same,binding signal,VAX1 [10],"6.99 upbm affinity estimate (log intensity, higher = more binding, comparable within an allelic series)"
same,binding signal,ALX3 [8],"7.77 upbm affinity estimate (log intensity, higher = more binding, comparable within an allelic series)"
same,binding signal,VAX1 [11],"6.79 upbm affinity estimate (log intensity, higher = more binding, comparable within an allelic series)"
CTTAATTC,binding signal,ALX3 [1],"8.32 upbm affinity estimate (log intensity, higher = more binding, comparable within an allelic series)"
same,binding signal,ALX3 [5],"11.7 upbm affinity estimate (log intensity, higher = more binding, comparable within an allelic series)"
same,binding signal,ALX3 [6],"9.59 upbm affinity estimate (log intensity, higher = more binding, comparable within an allelic series)"
same,binding signal,ALX3 [7],"9.14 upbm affinity estimate (log intensity, higher = more binding, comparable within an allelic series)"
same,binding signal,ALX3 [8],"8.4 upbm affinity estimate (log intensity, higher = more binding, comparable within an allelic series)"
GCGCGAGC,binding signal,ALX3 [1],"7.77 upbm affinity estimate (log intensity, higher = more binding, comparable within an allelic series)"
same,binding signal,ALX3 [5],"7.84 upbm affinity estimate (log intensity, higher = more binding, comparable within an allelic series)"
same,binding signal,ALX3 [6],"7.77 upbm affinity estimate (log intensity, higher = more binding, comparable within an allelic series)"
same,binding signal,ALX3 [7],"7.76 upbm affinity estimate (log intensity, higher = more binding, comparable within an allelic series)"
same,binding signal,ALX3 [8],"7.83 upbm affinity estimate (log intensity, higher = more binding, comparable within an allelic series)"
GGCAGTTA,binding signal,ALX3 [1],"8.06 upbm affinity estimate (log intensity, higher = more binding, comparable within an allelic series)"
same,binding signal,ALX3 [5],"9.02 upbm affinity estimate (log intensity, higher = more binding, comparable within an allelic series)"
same,binding signal,ALX3 [6],"8.19 upbm affinity estimate (log intensity, higher = more binding, comparable within an allelic series)"
same,binding signal,ALX3 [7],"8.14 upbm affinity estimate (log intensity, higher = more binding, comparable within an allelic series)"
same,binding signal,ALX3 [8],"8.16 upbm affinity estimate (log intensity, higher = more binding, comparable within an allelic series)"
ACCGCGGT,binding signal,ALX3 [1],"7.85 upbm affinity estimate (log intensity, higher = more binding, comparable within an allelic series)"
same,binding signal,ALX3 [5],"8.03 upbm affinity estimate (log intensity, higher = more binding, comparable within an allelic series)"
same,binding signal,ALX3 [6],"7.86 upbm affinity estimate (log intensity, higher = more binding, comparable within an allelic series)"
same,binding signal,ALX3 [7],"7.92 upbm affinity estimate (log intensity, higher = more binding, comparable within an allelic series)"
same,binding signal,ALX3 [8],"7.86 upbm affinity estimate (log intensity, higher = more binding, comparable within an allelic series)"
